Measurements from ChEMBL document CHEMBL1961873, “Compounds: GSK PKIS; Assays: Nanosyn kinase panel” (2012).

Columns and labels:
[1] = target: Mast/stem cell growth factor receptor Kit (Homo sapiens) (UniProt P10721); settings: at 1 µM
[2] = system: Mast/stem cell growth factor receptor Kit (Homo sapiens), P10721 [D816V]; settings: at 0.1 µM
[3] = system: Mast/stem cell growth factor receptor Kit (Homo sapiens), P10721 [D816V]; settings: at 1 µM
[4] = system: Mast/stem cell growth factor receptor Kit (Homo sapiens), P10721 [T670I]; settings: at 0.1 µM
[5] = system: Mast/stem cell growth factor receptor Kit (Homo sapiens), P10721 [T670I]; settings: at 1 µM
[6] = system: Mast/stem cell growth factor receptor Kit (Homo sapiens), P10721 [V560G]; settings: at 0.1 µM
[7] = system: Mast/stem cell growth factor receptor Kit (Homo sapiens), P10721 [V560G]; settings: at 1 µM
[8] = target: Tyrosine-protein kinase Lck (Homo sapiens) (UniProt P06239); settings: at 0.1 µM
[9] = target: Tyrosine-protein kinase Lck (Homo sapiens) (UniProt P06239); settings: at 1 µM
[10] = target: Leukocyte tyrosine kinase receptor (Homo sapiens) (UniProt P29376); settings: at 0.1 µM
[11] = target: Leukocyte tyrosine kinase receptor (Homo sapiens) (UniProt P29376); settings: at 1 µM
[12] = target: Tyrosine-protein kinase Lyn (Homo sapiens) (UniProt P07948); settings: at 0.1 µM
[13] = target: Tyrosine-protein kinase Lyn (Homo sapiens) (UniProt P07948); settings: at 1 µM
[14] = target: Tyrosine-protein kinase Lyn (Homo sapiens) (UniProt P07948); settings: at 0.1 µM; remark: listed apart in the source
[15] = target: Tyrosine-protein kinase Lyn (Homo sapiens) (UniProt P07948); settings: at 1 µM; remark: listed apart in the source
[16] = target: T1, Tyrosine-protein kinase Mer (Homo sapiens) (UniProt Q12866); settings: at 0.1 µM
T1 sequence (whole entry): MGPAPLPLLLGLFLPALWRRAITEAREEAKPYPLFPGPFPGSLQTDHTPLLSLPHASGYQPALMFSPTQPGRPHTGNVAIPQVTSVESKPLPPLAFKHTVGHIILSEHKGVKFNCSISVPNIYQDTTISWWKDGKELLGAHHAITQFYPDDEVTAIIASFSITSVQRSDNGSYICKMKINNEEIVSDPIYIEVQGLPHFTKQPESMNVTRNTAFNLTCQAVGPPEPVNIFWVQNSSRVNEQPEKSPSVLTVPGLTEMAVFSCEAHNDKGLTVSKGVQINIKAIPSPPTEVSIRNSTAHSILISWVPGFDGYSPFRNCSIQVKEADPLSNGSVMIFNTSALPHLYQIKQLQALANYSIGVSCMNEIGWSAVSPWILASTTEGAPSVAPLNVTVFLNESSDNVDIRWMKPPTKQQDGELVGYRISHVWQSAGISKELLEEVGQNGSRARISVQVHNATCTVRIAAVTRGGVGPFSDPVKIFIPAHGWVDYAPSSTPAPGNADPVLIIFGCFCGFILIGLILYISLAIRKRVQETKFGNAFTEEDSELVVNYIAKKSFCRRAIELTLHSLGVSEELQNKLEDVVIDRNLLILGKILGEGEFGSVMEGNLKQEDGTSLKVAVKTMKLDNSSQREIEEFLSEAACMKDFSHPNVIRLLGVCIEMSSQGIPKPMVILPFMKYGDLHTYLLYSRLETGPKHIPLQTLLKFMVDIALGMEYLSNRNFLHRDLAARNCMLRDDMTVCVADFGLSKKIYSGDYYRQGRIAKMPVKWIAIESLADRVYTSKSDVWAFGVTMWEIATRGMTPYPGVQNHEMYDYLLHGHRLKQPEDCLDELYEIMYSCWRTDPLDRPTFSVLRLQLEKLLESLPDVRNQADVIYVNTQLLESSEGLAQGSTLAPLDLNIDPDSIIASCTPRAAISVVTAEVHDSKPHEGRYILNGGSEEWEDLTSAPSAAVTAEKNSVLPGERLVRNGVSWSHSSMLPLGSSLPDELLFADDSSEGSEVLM

[17] = target: T1, Tyrosine-protein kinase Mer (Homo sapiens); settings: at 1 µM
[18] = target: Hepatocyte growth factor receptor (Homo sapiens) (UniProt P08581); settings: at 0.1 µM
[19] = target: Hepatocyte growth factor receptor (Homo sapiens) (UniProt P08581); settings: at 1 µM
[20] = target: T2, Muscle, skeletal receptor tyrosine-protein kinase (Homo sapiens) (UniProt O15146); settings: at 0.1 µM;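 note: values are mean inhibition of MuSK from the GSK PKIS kinase screening panel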
T2 sequence (whole entry): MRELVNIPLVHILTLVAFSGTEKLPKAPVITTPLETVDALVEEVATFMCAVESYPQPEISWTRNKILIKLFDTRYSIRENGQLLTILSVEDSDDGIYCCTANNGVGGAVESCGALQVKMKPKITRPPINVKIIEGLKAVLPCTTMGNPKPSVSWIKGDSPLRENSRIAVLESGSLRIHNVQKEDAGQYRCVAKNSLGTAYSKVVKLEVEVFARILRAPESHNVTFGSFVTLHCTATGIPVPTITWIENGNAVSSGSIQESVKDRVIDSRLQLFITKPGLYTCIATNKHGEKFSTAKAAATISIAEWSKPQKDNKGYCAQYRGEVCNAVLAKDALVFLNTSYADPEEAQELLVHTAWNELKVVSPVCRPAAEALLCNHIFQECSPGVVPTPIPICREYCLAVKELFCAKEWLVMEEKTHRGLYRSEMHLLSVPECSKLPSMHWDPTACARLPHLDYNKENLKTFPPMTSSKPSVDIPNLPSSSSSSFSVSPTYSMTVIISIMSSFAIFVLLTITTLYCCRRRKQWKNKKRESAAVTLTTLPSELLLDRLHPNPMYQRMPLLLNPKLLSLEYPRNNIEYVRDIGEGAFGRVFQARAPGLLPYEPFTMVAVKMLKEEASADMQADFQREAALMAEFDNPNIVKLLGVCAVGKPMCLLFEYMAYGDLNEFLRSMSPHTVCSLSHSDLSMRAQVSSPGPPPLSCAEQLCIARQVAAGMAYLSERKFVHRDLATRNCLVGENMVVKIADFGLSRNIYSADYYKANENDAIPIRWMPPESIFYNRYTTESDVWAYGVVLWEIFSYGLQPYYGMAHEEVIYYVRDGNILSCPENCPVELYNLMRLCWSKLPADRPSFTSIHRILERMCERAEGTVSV

Chain of Hepatocyte growth factor receptor (Homo sapiens) (P08581 whole entry): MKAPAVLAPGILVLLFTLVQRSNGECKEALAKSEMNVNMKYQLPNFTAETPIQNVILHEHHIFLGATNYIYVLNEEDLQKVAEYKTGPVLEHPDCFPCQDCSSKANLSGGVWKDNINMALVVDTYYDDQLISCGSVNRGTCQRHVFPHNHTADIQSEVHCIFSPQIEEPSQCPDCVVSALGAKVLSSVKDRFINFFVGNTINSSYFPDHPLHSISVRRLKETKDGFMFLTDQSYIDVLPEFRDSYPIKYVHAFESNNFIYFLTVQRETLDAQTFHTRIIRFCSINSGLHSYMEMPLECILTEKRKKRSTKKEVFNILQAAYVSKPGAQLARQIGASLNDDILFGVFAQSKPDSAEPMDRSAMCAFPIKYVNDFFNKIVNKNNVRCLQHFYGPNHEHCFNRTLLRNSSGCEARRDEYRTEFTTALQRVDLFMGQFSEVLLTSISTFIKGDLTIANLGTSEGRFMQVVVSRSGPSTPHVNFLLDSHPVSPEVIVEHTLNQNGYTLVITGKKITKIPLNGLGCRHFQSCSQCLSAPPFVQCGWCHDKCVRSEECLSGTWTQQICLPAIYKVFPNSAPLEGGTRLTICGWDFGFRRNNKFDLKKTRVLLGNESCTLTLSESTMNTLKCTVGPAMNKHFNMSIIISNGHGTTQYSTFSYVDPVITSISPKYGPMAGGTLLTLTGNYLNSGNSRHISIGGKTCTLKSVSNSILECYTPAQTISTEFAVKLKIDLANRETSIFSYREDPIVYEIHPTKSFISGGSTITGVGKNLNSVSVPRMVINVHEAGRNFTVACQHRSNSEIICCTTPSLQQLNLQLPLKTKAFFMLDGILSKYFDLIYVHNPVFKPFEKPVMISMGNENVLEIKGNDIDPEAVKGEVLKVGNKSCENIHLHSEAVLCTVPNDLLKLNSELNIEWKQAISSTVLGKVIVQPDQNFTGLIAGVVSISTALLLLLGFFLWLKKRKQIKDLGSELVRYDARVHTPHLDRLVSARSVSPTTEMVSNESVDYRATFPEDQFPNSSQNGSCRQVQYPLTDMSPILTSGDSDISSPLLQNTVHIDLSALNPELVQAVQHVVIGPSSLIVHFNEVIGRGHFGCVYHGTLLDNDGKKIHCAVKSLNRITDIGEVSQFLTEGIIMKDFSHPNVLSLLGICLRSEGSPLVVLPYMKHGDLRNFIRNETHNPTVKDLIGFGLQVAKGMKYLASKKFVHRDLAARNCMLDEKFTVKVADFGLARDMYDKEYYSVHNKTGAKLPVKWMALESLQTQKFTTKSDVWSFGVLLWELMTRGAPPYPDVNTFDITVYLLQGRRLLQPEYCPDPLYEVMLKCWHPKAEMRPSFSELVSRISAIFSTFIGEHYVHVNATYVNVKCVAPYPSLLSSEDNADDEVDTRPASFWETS
Chain of Mast/stem cell growth factor receptor Kit (Homo sapiens), P10721 [V560G] (P10721 whole entry V560G): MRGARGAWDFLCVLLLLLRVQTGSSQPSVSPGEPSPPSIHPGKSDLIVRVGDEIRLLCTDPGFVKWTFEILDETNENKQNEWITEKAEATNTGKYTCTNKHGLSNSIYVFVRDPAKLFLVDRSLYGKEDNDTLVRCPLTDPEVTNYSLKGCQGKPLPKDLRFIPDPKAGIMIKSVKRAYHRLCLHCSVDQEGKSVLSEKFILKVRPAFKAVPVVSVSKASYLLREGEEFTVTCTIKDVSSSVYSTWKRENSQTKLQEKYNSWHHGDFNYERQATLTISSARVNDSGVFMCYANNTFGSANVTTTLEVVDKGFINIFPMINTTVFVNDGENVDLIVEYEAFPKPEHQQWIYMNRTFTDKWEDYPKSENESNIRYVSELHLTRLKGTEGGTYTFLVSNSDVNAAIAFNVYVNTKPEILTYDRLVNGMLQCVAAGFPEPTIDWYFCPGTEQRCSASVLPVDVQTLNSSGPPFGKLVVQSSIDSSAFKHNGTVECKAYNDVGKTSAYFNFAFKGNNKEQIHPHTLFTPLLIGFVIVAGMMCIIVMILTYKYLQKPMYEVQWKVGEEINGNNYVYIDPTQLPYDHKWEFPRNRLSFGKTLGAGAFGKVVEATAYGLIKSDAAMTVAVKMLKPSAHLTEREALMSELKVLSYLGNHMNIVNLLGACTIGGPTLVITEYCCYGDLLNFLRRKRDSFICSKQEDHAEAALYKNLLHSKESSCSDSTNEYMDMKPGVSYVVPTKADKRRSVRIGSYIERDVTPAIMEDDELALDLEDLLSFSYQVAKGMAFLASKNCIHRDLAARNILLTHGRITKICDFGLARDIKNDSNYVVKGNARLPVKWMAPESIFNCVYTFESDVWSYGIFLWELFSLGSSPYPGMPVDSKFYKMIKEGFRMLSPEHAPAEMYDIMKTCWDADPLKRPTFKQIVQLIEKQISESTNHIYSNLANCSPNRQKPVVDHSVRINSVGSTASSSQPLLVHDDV
Chain of Tyrosine-protein kinase Lyn (Homo sapiens) (P07948 2-512 limits assumed): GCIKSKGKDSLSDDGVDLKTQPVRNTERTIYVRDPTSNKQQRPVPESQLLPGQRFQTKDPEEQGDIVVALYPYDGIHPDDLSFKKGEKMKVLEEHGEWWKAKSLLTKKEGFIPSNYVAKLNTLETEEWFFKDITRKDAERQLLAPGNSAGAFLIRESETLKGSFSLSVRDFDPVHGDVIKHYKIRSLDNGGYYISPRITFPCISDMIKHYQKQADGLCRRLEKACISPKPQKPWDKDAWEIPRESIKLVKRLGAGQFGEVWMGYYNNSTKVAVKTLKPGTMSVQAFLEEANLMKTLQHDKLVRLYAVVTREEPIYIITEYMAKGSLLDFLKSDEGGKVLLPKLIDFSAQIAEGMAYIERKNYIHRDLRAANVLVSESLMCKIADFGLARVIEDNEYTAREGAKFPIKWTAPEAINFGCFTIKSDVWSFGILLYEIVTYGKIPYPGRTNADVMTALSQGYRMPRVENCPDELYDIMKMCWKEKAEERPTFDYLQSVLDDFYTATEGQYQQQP
Chain of Tyrosine-protein kinase Lck (Homo sapiens) (P06239 2-509 limits assumed): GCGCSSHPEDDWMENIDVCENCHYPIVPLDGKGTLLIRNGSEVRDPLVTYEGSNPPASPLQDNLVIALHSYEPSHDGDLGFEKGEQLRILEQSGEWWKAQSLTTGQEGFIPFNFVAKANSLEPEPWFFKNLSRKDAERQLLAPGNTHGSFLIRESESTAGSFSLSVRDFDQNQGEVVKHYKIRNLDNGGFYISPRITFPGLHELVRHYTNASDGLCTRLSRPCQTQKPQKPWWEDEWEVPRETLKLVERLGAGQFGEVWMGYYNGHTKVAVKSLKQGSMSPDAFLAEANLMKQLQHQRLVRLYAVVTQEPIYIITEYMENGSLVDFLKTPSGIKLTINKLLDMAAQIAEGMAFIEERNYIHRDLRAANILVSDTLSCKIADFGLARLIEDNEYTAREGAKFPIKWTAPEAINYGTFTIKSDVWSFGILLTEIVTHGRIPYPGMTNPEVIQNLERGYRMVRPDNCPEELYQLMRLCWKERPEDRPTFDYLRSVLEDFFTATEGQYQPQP
Chain of Mast/stem cell growth factor receptor Kit (Homo sapiens), P10721 [D816V] (P10721 whole entry D816V): as the sequence (P10721 whole entry V560G) above, with G560V, D816V counted along it
Chain of Mast/stem cell growth factor receptor Kit (Homo sapiens) (P10721 whole entry): as the sequence (P10721 whole entry V560G) above, with G560V counted along it
Chain of Leukocyte tyrosine kinase receptor (Homo sapiens) (P29376 whole entry): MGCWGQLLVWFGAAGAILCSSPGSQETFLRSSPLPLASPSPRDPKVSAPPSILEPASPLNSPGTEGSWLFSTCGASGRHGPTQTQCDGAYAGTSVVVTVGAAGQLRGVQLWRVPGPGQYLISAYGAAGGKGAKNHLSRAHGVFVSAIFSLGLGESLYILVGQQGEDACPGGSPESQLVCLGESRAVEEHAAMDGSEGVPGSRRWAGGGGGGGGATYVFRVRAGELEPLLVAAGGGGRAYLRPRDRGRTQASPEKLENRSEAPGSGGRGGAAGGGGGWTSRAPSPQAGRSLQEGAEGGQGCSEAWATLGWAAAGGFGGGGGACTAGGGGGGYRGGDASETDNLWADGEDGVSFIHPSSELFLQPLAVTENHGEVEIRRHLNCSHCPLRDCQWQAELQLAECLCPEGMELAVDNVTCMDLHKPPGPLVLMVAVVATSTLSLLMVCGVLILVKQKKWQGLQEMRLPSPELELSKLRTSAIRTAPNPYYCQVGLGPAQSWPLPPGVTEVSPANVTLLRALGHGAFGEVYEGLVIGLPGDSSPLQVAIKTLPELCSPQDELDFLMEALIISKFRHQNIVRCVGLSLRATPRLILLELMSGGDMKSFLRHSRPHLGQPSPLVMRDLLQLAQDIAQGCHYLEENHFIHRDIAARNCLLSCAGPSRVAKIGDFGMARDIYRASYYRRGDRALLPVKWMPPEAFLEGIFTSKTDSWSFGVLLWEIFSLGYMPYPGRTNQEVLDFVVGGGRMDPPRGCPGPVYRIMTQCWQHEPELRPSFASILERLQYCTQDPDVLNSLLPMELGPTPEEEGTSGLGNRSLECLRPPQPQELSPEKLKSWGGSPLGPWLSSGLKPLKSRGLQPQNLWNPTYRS
Chain of Mast/stem cell growth factor receptor Kit (Homo sapiens), P10721 [T670I] (P10721 whole entry T670I): as the sequence (P10721 whole entry V560G) above, with G560V, T670I counted along it

Row | SMILES | inhibition [1] [%] | inhibition [2] [%] | inhibition [3] [%] | inhibition [4] [%] | inhibition [5] [%] | inhibition [6] [%] | inhibition [7] [%] | inhibition [8] [%] | inhibition [9] [%] | inhibition [10] [%] | inhibition [11] [%] | inhibition [12] [%] | inhibition [13] [%] | inhibition [14] [%] | inhibition [15] [%] | inhibition [16] [%] | inhibition [17] [%] | inhibition [18] [%] | inhibition [19] [%] | inhibition [20] [%]
1 | Cc1ccc(C(=O)NC2CCC2)cc1-c1ccc(C(=O)NCC2CC2)cc1 | 2.43 | 1.7 | 1.73 | 2.13 | -0.64 | -2.14 | 2.11 | 1.6 | 2.51 | 2.34 | 2.04 | 3.48 | 2.47 | 2.55 | 1.61 | 2.37 | 6.88 | 3.95 | 6.08 | 2.41
2 | NC(=O)c1ccc(Oc2nccc(-c3c(-c4ccc(F)cc4)ncn3C3CCNCC3)n2)cc1 | 6.05 | 4.42 | 4.25 | 1.23 | 1.77 | -1.86 | 0.03 | 5.07 | 4.88 | 4.02 | 4.14 | 4.17 | 5.34 | 1.86 | 4.92 | 3.18 | 6.79 | 13.2 | 8.14 | 3.97
3 | NS(=O)(=O)c1ccc(N/N=C2\C(=O)Nc3ccc(-c4cnco4)cc32)cc1 | 42.2 | 0.65 | 5.47 | 1.64 | 10.7 | 0.82 | 3.19 | -1.05 | 4.4 | 1.24 | 3.37 | 3.33 | 11.1 | 1.68 | 8.81 | 1.31 | 8.19 | 6.22 | 2.64 | 4.18
4 | Fc1ccc(-c2ncn(C3CCNCC3)c2-c2ccnc(Oc3ccc4c(c3)OCO4)n2)cc1 | 9.68 | 4.71 | 5.2 | 3.24 | 3.64 | -1.09 | -0.53 | 3.98 | 8.64 | 3.89 | 8.02 | 5.3 | 7.55 | 3.33 | 5.4 | 2.7 | 5.24 | 2.27 | 7.4 | 5.07
5 | NS(=O)(=O)c1ccc(Nc2cc(-c3ccc(O)c(F)c3)n[nH]2)cc1 | 86.4 | -3.97 | -1.47 | -0.5 | 20.2 | 8.78 | 55.9 | -0.68 | 7.91 | -0.58 | 0.7 | 2.66 | 20 | 0.57 | 17.4 | 1.99 | 13.4 | 0.07 | -2.91 | 5.85
6 | CCS(=O)(=O)c1ccc(OC)c(Nc2ncc(-c3cccc(-c4ccccc4F)c3)o2)c1 | 90.9 | -0.16 | 6.62 | 2.77 | 19.6 | 4.79 | 19.7 | 9.89 | 55.8 | 1.34 | 4.54 | 14.8 | 62.5 | 10.6 | 55.8 | 0.82 | 3 | 2.87 | 3.52 | 2.39
7 | O=C(Nc1n[nH]c2cc(-c3ccccc3)ccc12)C1CC1 | 7.38 | 3.94 | 8.12 | 4.34 | 4.01 | 1.4 | 3.87 | 2.21 | 6.66 | 3.88 | 9.93 | 5.94 | 9.06 | 2.77 | 5.33 | 1.8 | 5.12 | 0.84 | 5.86 | -0.17
